Test results taken from PubChem BioAssay (NCI).
This is part of a sample that, as a whole, favours compounds with a hit. Of some 83,000 tested, about 20% had one in any assay.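 Note: values are percent growth. 100 is the growth of untreated cells, values between 100 and 0 indicate rising inhibition; between -100 and 0 indicates cell death.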 A number with no mark means an inactive call. Calls of active or inactive are those of the source. Rule for the calls: active = growth percent below 10; inactive = the rest.

Assays:
Test in all cases: NCI-60 one-dose screen, 48 h (100 = growth as untreated, 0 = no growth, -100 = all killed)
Settings in all cases: 10 µM unless noted
SR leukemia = tested on: SR leukemia
RPMI-8226 leukemia = tested on: RPMI-8226 leukemia
OVCAR-8 ovarian = tested on: OVCAR-8 ovarian
OVCAR-5 ovarian = tested on: OVCAR-5 ovarian
OVCAR-4 ovarian = tested on: OVCAR-4 ovarian
SK-OV-3 ovarian = tested on: SK-OV-3 ovarian
IGROV1 ovarian = tested on: IGROV1 ovarian
OVCAR-3 ovarian = tested on: OVCAR-3 ovarian
HS 578T breast = tested on: HS 578T breast
NCI/ADR-RES ovarian = tested on: NCI/ADR-RES ovarian

SMILES | growth (SR leukemia) | growth (RPMI-8226 leukemia) | growth (OVCAR-8 ovarian) | growth (OVCAR-5 ovarian) | growth (OVCAR-4 ovarian) | growth (SK-OV-3 ovarian) | growth (IGROV1 ovarian) | growth (OVCAR-3 ovarian) | growth (HS 578T breast) | growth (NCI/ADR-RES ovarian)
COc1ccc(SC2c3cc(OC)c(OC)cc3Oc3nc(N)c(C#N)c(N)c32)cc1 (stereo not given) | -36.2% (active) | -36.1% (active) | -85.4% (active) | -71.7% (active) | -97.1% (active) | -81.3% (active) | -77.1% (active) | -96.1% (active) | -2.22% (active) | -16.3% (active)
CNc1ccc(-c2cc(=O)oc3ccc(Cl)cc23)cc1 | 9.27% (active) | 18.7% | 16.6% | 55.6% | 62.6% | 9.16% (active) | 50.1% | 9.85% (active) | 16% | 12.4%
CN1CCN(CCCOc2cccc3nc(Nc4ccc(Cl)c(F)c4)ccc23)CC1 | -16% (active) | 23.9% | 85% | 58.6% | 65.4% | 82.7% | 65.7% | 69.9% | 52.7% | 49.7%
O=C(N(c1ccccc1)c1ccccc1)n1ccc2nc(Cl)nc(Cl)c21 | 54.4% | 16.1% | 63.2% | 64.2% | 63.3% | 49.7% | 68.5% | 30% | 42.2% | 35.8%
COc1cc(-c2nc3ccccc3[nH]2)ccc1OCC(=O)N=Nc1c(O)[nH]c2ccc(Cl)cc12 | -26.4% (active) | -39.4% (active) | -70.4% (active) | -26.4% (active) | -92.6% (active) | -13.3% (active) | -53.1% (active) | -97.7% (active) | -60% (active) | 89.7%
CCc1nc(N)nc(N)c1C#CC(C)c1cc(-c2ccnc(C)c2)c2oc(C)nc2c1 (stereo not given) | 3.38% (active) | 2.39% (active) | 18.6% | 36.8% | 51% | 16.8% | 2.77% (active) | 17% | 26.4% | 11.5%
O=c1oc2c(C(F)(F)F)cccc2cc1-c1csc(Nc2ccc(OCCF)cc2)n1 | 6.43% (active) | 15.9% | 4.22% (active) | 67.5% | 40.4% | 15.1% | 21.4% | -21.4% (active) | 22.7% | 17.5%
O=C(Nc1ccccc1Cl)c1ccc(NC2=C(Cl)C(=O)N(C3CCCCC3)C2=O)cc1 | -22.2% [30 µM] (active) | 23.6% [30 µM] | 28.9% [30 µM] | 109% [30 µM] | 68.9% [30 µM] | 109% [30 µM] | 78.2% [30 µM] | 15.9% [30 µM] | -0.344% [30 µM] (active) | 78.4% [30 µM]
CCc1nc(N)nc(N)c1C#CC(C)c1ccc(-c2ccncc2)cc1Cl (stereo not given) | 14.7% | 15.1% | 20.8% | 57.6% | 30.9% | 33% | 18.2% | 19.1% | 38.7% | 21.8%
Cn1ccnc1C(=O)/C=C/c1ccc(CC(=O)Nc2ccccc2)cc1 | -10.7% (active) | -12.5% (active) | -0.35% (active) | 29.6% | 31.4% | 27.3% | 12.7% | -7.34% (active) | 37.2% | 13.5%
COc1ccc(/C=C/c2nc(-c3n[nH]c(=O)n3-c3ccccc3)c3ccccc3n2)cc1 | 92.6% | 89.6% | 98.9% | 96.1% | 91.4% | 94.8% | 99.1% | 101% | 100% | 100%
O=C1/C(=C/c2ccc(OCCCOc3ccc(Cl)cc3)cc2)N=C2SCCCN12 | 67.5% | 45.6% | 65.9% | 102% | 49.2% | 105% | 97.8% | 71.3% | 107% | 67.4%
COc1cc(-c2nn(-c3ccc(Br)cc3)cc2C(=O)O)ccc1O | 84.1% | 95.7% | 105% | 122% | 101% | 100% | 91.2% | 101% | 101% | 104%
